Assay outcomes (PubChem)
ABHD5-PLIN5 inh – ABHD5-PLIN5 protein interaction inhibition; Q00G26+Q8WTS1; Split G. princeps luciferase complementation, luminescence, 4 h; inhibition, % at 4 µM; actives 0.78% (n = 360,000);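 active = inhibition above the mean inhibition across every tested compound plus 3 SD, cut at about 22% in these data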;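 note: 0% = DMSO only wells and the 100% control is not disclosed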
PRMT1 inh – inhibitors of human PRMT1 | Q99873 | recombinant PRMT1, activity-based probe fluorescence polarization | inhibition, % at 2.79 µM | actives 1.3% (n = 370,000);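 active = inhibition above about 21% made by adding two undisclosed values, limit read from the data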
Target sequence (Q99873 whole entry, looked up): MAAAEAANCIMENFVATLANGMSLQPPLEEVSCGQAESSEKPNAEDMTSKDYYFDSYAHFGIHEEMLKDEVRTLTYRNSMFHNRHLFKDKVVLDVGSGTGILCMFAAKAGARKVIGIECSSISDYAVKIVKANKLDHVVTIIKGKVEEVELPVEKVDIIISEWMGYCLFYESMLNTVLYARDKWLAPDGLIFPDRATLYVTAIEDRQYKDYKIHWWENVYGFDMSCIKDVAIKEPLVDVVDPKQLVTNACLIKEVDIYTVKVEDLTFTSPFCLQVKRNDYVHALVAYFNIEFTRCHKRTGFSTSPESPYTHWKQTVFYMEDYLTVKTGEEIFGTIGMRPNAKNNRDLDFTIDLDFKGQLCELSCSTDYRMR
ALR H2O2 inh – human ALR oxidase inhibition via reduced H2O2. P55789. inhibition, % (concentration not given with the values). purified ALR, DTT oxidation, H2O2 HRP-luminol luminescence. actives 3.8% (n = 290,000);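 active = mean replicate inhibition above about 79%, with every replicate also reaching it, limit read from the data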
Target sequence (P55789 whole entry, looked up): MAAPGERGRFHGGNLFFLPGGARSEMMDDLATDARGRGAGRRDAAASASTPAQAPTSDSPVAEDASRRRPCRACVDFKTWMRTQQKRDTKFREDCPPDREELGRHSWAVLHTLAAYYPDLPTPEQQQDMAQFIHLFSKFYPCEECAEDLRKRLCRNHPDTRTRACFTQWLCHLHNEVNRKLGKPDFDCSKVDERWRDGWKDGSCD
Rtt109 Vps75 – blocks Candida albicans Rtt109/Vps75 acetyltransferase activity; Q5AAJ8; purified Rtt109/Vps75, ThioGlo CoA-SH fluorescence, 4 h; inhibition, % at 34.9 µM; actives 0.16% (n = 330,000); AID 540336;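 active = inhibition of at least 50% in every replicate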
LANA-H2B inh – blocks KSHV LANA binding to histone H2A/H2B; cell-free LANA-H2A/H2B peptide, fluorescence polarization; inhibition, % (test concentration not listed); actives 0.6% (n = 320,000); AID 2629; in the data active = inhibition mostly above about 10%, no sharp cut-off; inactive = mostly below about 6.7%
rCAG RNA binder – binds r(CAG) RNA repeats | r(CAG) RNA repeat, TO-PRO-1 dye displacement fluorescence | actives 1.3% (n = 370,000) | inhibition, % at 3 µM;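 active = inhibition above the plate cutoff, the mean of all test compounds on that plate plus 3 SD, cut at about 35% in these data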;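 note: 0% = DMSO alone and 100% = 100 µM mitoxantrone as full dye displacement; higher means more dye released from RNA so lower well fluorescence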
* marks the source's active call; other numbers are inactive results; x = no result given; ! = not confirmed by another sample. Only some compounds are listed: those with a hit (about 5.9% of all), similar ones and a draw of the others.

SMILES	ABHD5-PLIN5 inh	PRMT1 inh	ALR H2O2 inh	Rtt109 Vps75	LANA-H2B inh	rCAG RNA binder
O=C(NCc1ccc(C(=O)N2CCC3(CC2)OCCO3)cc1)c1ccc2c(c1)OCO2	-3	0	-10	-2	2	2
N=c1c2c(-c3ccccc3)c(-c3ccccc3)n(Cc3ccccc3)c2ncn1C1CCC(O)CC1 (stereo not drawn)	x	-5	x	x	x	5
COc1ccc2[nH]cc(C3=CCNCC3)c2c1	x	x	97*	x	-28	x
Cc1nn(Cc2ccccc2)c(Cl)c1C(=O)OCC(=O)N1CCCC1	-3	0	1	-7	1	-4
Cc1cccc(N2C(=O)NC(=O)/C(=C\c3cnc(-c4ccccc4)nc3)C2=O)c1	14	3	14	-12	1	10
CC(C)CC(C)N (stereo not drawn)	-2	3	-9	7	45*	1
CC(C)(C)OC(=O)NCCCCC(N)[P+](=O)O (stereo not drawn)	x	6	x	x	x	3
C=C(C)CSc1nnc([C@@H](N)Cc2c[nH]c3ccccc23)o1	2	-3	1	1	-5	-5
O=C1NC(=O)N(c2ccc3c(c2)OCO3)C(=O)/C1=C/c1ccc(N2CCCCC2)o1	4	-15	6	11	-37	-30
O=C(COC(=O)c1ccc(O)cc1)Nc1ccc(Cl)cc1C(=O)c1ccccc1	-5	2	96*	15	-3	8
CN1C[C@H](CO)C=C2c3cccc4[nH]cc(c34)C[C@H]21	1	23*	21	-16	2	-22
O=C1C(Cl)=CC(=Nc2ccc(O)cc2)C=C1Cl	5	22*	99*	-2	0	17
Clc1ccc(COC(Cn2ccnc2)c2ccc(Cl)cc2Cl)c(Cl)c1 (stereo not drawn)	-9	-1	1	74*!	3	3
CN1OC[C@@H]2CN3C4(C[C@@H]21)c1ccccc1C3(c1ccccc1)c1ccccc14	x	4	x	x	x	2
CCCCC/C(=N/O)c1c(C)[nH]c2ccccc12	-2	-2	99*	-5	-1	10
COCCCNC(=O)Cn1cc(/C=C2\C(=O)NC(=O)N(c3ccccc3F)C2=O)c2ccccc21	27*	x	2	10	1	x
COc1ccccc1N1CCN(Cc2ccccc2Cl)CC1	-6	-1	x	-3	-4	-4
CCN1/C(=C\C=C\C2=[N+](CC)c3ccccc3C2(C)C)C(C)(C)c2ccccc21	46*	x	88*	-4	-215	x
C#C[C@@]1(O)CCC2C3CCC4=C/C(=N/OCC(=O)NC(CCC(N)=O)C(=O)O)CC[C@]4(C)C3CC[C@@]21C (stereo partly drawn)	6	-2	8	4	-1	11
CC(C)=CCSc1nnc([C@@H](N)Cc2c[nH]c3ccccc23)o1	-2	4	3	6	1	2
CCOC(=O)[C@]12Cc3cc(C)ccc3[C@H]1N(Cc1ccccc1)C(=O)c1ccccc12	-2	-5	x	7	x	-5
CCNc1ccc(P(=S)(N(C)C)N(C)C)cc1	-4	x	99*	-8	-2	x
O=C(CNC(=O)OCc1ccccc1)NC(Cc1ccccc1)P(=O)(Oc1ccccc1)Oc1ccccc1 (stereo not drawn)	x	1	x	x	x	6
COCCNC(=O)Cn1cc(/C=C2\C(=O)NC(=O)N(c3cccc(C)c3C)C2=O)c2ccccc21	20	0	92*	-2	-18	1
CN(C)c1ccc(NC(=O)CN2C(=O)CN=C(c3ccccc3)c3cc(Cl)ccc32)cc1	-1	1	89*	12	-1	6
SMILES	ABHD5-PLIN5 inh	PRMT1 inh	ALR H2O2 inh	Rtt109 Vps75	LANA-H2B inh	rCAG RNA binder
Clc1ccccc1CN1CCN(c2cccc3[nH]ccc23)CC1	3	x	97*	1	-3	x
Nc1ccc2c(c1)Cc1ccccc1-2	-1	1	99*	12	5	3
Cc1cc(/C=C2/C(=O)NC(=O)N(Cc3ccco3)C2=O)c(C)n1-c1ccccc1	-3	18	92*	0	-4	26
O=C(c1ccc2c(=O)n(Cc3ccc4c(c3)OCO4)c(=S)[nH]c2c1)N1CCC2(CC1)OCCO2	-4	x	8	18	57*	x
Nc1ccc(N=Nc2ccccc2)cc1	-3	4	98*	-2	-1	-2
C/C=C1\NC(=O)[C@H](C)NC(=O)[C@@H](NC(=O)[C@H](Cc2ccc(O)cc2)NC(=O)[C@@H](NC(=O)/C(C)=C/C)C(C)C)[C@@H](C)OC(=O)[C@H](CCCc2ccc(O)cc2)NC(=O)[C@@H](CCC(=O)O)NC1=O	-6	5	x	x	x	20
COC(=O)C1(N(C)c2ccccc2)CCN(Cc2ccccc2)CC1	x	-1	x	x	x	0
NC(N)=N/N=C/c1cn(-c2ccccc2)nc1-c1cccs1	2	-5	4	4	-5	36*
C[C@]12CCC(=O)C=C1CC[C@@H]1[C@@H]2CC[C@]2(C)C(=O)CC[C@@H]12	5	3	x	5	16*!	0
COc1ccc(C2SCC(=O)Nc3c2c(C)nn3-c2ccccc2)cc1 (stereo not drawn)	-12	23*	x	2	-1	0
Cc1ccc(C)c(NP(=O)(Oc2ccccc2)Oc2ccccc2)c1	-9	-2	-3	2	-3	-5
CCOC(=O)[C@]12Cc3cc(OC)ccc3[C@H]1N(C1CCCCC1)C(=O)c1cc(OC)ccc12	19	-1	x	x	x	0
COCCNC(=O)Cn1cc(/C=C2\C(=O)NC(=O)N(c3ccccc3F)C2=O)c2ccccc21	14	-2	-1	4	3	-3
CC(=O)c1c(O)n(C)c(=S)n(-c2ccccc2)c1=O	5	0	6	6	7	8
Cc1cccc(NC(=O)COC(=O)c2cc(C)n(C3CC3)c2C)c1	-7	3	x	1	0	11
CCOP(=O)(C#CC(C)(C)C)C(C)(O)c1ccccc1 (stereo not drawn)	-2	-2	-10	-6	-7	-4
Cc1cccc2nc(-c3ccccc3)c(-c3ccc(CN4CCC(n5c(=O)[nH]c6cc(Cl)ccc65)CC4)cc3)nc12	x	2	x	x	x	13
CNC(C)Cc1ccccc1Sc1ccc(O)cc1 (stereo not drawn)	5	0	99*	5	6	6
Nc1ccc(N2CCN(Cc3ccccc3Cl)CC2)c(Cl)c1	-6	2	89*	-3	11	-1
CCCC/C(=N/O)c1c(C)[nH]c2ccccc12	-2	1	99*	-5	-3	-2
Nc1cc(Cl)cc(C(=O)O)c1Cl	3	0	-1	7	38*	-1
Cc1c(C(=O)c2cccc3ccccc23)c2cccc3c2n1[C@H](CN1CCOCC1)CO3	3	3	2	5	1	7
Cc1cccc(N2C(=O)NC(=O)/C(=C/c3ccc(-c4ccc(C(=O)O)c(Cl)c4)o3)C2=O)c1	x	x	51	x	7	x
Cc1ccc(NC(=O)CSc2nnc([C@@H](N)Cc3c[nH]c4ccccc34)o2)c(C)c1	0	8	98*	3	-2	1
Cc1[nH]c2ccccc2c1C1=CCNCC1	1	2	94*	-7	-6	4
CCc1ccccc1NC(=O)CSc1nnc([C@@H](N)Cc2c[nH]c3ccccc23)o1	1	24*	3	-1	6	-1
